# Most compounds without a hit are left out; they make up all but 6.9% or so of the library.
# KB-3-1 tox: qHTS assay for MDR1-selective chemotherapeutics: Primary screen using the parental adenocarcinoma cell KB-3-1 | actives 1.4% (n = 400,000) | KB-3-1 viability, CellTiter-Glo ATP luminescence, 72 h | AID 1347075, 2019 | Potency, µM (series often up to 46.1 µM), usual class: cytotoxic; further: potency means the concentration at half of the fitted maximal effect; on the % scale 0 is the no-effect control and ±100 the full control effect; nearly all actives have a fitted effect of over 60% in size
#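 Parental KB-3-1 adenocarcinoma cells in phenol-red-free DMEM with 10% FBS were pin-treated with compounds at several concentrations, incubated 72 h at 37 °C, and viability read by CellTiter-Glo luminescence; concentration-effect curves were fitted after normalization.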
# SW480 rerep: A quantitative high throughput screen for small molecules that induce DNA re-replication in SW480 colon adenocarcinoma cells; SW480 DNA re-replication, Hoechst DNA content imaging, 48 h; Potency, µM (top dose mostly 46.1 µM), for inactives: at the highest dose re-replication activation, actives largely listed as activators; actives 1.8% (n = 340,000); further: potency means the concentration at half of the fitted maximal effect; % of control where 0% means no effect; nearly all actives have a fitted effect of over 55% in size
#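 Hoechst fluorescence of nuclei (405 nm excitation, 500-530 nm emission) measured by plate-scanning imager after 48 hr compound exposure at 37 C; re-replication scored as increased number of nuclei with elevated intensity.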
# Giardia kill: Small Molecules that selectively kill Giardia lamblia: qHTS | Giardia lamblia trophozoite viability | activity change, % at 7.66 µM, hits read low | actives 0.15% (n = 340,000) | AID 540267, 2011; in the data active means activity change below about -80%; inconclusive means between about -30% and that limit;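 further: parasites exposed to compound for two days anaerobically before the ATP read; on the % scale 0 is the no-effect control and ±100 the full control effect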
#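 Killing of trophozoites was scored by loss of ATP luminescence after a 48 hrs anaerobic exposure to compounds at 37 deg C, using 100 cells per well.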
# KB-V1 MDR tox: qHTS assay for MDR1-selective chemotherapeutics: Primary screen using the drug-selected MDR subline cells KB-V1; KB-V1 MDR cells viability, CellTiter-Glo, 72 h; actives 3.4% (n = 400,000); Potency, µM (top dose mostly 46.1 µM), most hits filed as cytotoxic; further: potency means the concentration at half of the fitted maximal effect; on the % scale 0 is the no-effect control and ±100 the full control effect; nearly all actives have a fitted effect of over 60% in size
#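 Readout: CellTiter-Glo luminescence, 10 min after addition. Cells: KB-V1 MDR subline, 72 h at 37 degrees C with compound. Analysis: corrected, normalized data fitted to concentration-effect curves.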
# ASM inhibitor: Inhibitors of Secretory Acid Sphingomyelinase (S-ASM): qHTS. Sphingomyelin phosphodiesterase (Homo sapiens), P17405. placental ASM, HMU-PC fluorogenic substrate, 60 min. Potency, µM (series often up to 57.5 µM), without a hit: at the highest dose activity change, negative = inhibition, most hits filed as inhibitors. actives 0.006% (n = 340,000). AID 504937, 2011; further: potency means the concentration at half of the fitted maximal effect
# Target sequence (P17405 47-631 limits assumed): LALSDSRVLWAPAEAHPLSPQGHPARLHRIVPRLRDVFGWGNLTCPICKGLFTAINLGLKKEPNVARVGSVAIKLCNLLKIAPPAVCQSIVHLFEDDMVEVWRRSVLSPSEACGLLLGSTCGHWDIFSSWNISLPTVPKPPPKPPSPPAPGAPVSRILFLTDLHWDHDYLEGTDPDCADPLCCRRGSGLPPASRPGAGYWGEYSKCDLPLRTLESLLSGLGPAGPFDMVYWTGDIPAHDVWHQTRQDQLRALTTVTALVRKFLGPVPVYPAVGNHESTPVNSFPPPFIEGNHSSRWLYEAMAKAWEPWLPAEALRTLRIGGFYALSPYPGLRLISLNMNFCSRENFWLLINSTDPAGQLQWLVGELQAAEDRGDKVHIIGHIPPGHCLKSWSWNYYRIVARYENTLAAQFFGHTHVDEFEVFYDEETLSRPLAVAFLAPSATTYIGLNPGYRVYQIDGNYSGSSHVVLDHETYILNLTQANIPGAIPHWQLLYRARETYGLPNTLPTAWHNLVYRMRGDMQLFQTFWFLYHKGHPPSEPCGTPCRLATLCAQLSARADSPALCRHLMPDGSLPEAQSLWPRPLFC
#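 Human placenta-derived ASM preincubated with compound 10 min at room temperature, then reacted with 9 uM (final) fluorogenic HMU-PC substrate for 60 min at 37 C. Stop solution raises pH to 10; fluorescence read at Ex 386/Em 447 nm.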
# MCF10A rerep: A quantitative high throughput screen for small molecules that induce DNA re-replication in MCF 10a normal breast cells; MCF 10A DNA re-replication, Hoechst nuclear intensity, 48 h; Potency, µM (doses to about 46.1 µM), for the others: top-dose activity, positive = re-replication, usual class: activators; actives 2.9% (n = 350,000); further: potency means the concentration at half of the fitted maximal effect; % of control where 0% means no effect; nearly all actives have a fitted effect of over 50% in size
# Numbers without * were called inactive; i = inactive; ? = inconclusive; · = no result shown; ! = not confirmed by another sample; [ ] = remark or other dose. Unless noted, the call rests on the fitted dose curve; in most records, active means well fitted curve in the direction sought with a large enough effect; inconclusive means small, poorly fitted or top-dose-only effect, or another doubt; inactive means no such curve, though single readings can be large; an effect the other way counts as inactive or inconclusive.
SMILES,KB-3-1 tox,SW480 rerep,Giardia kill,KB-V1 MDR tox,ASM inhibitor,MCF10A rerep
Cc1ccccc1C(O)(Cc1ccccc1)C1CN2CCC1CC2 (stereo not given),10µM*,-8%[9.22 µM],8,?,1%,4%
CC/C(=N\N1CCCCCC1)c1c(O)n(-c2ccccc2C)c(=O)[nH]c1=O,i,-1%,-8,12µM*,0%,11%
CCC(CC)N1CCN(Cc2nc3ccccc3c(=O)n2-c2ccc(F)cc2)CC1,i,-23%,43,?,2%,0.58µM*
C[N+]1([O-])[C@H]2CC[C@H]1CC(OC(=O)[C@@H](CO)c1ccccc1)C2 (stereo not given in full),·,0%,·,·,·,6%
C[N+]1(C)CCCCC1COC(=O)C(O)(c1ccccc1)c1ccccc1 (stereo not given),·,-12%,·,·,·,0%
CC1(C)CC(=O)C2=C(C1)OC(N)=C([N+](=O)[O-])C2c1ccc(C#N)s1 (stereo not given),?,?,1,i,-2%,-1%
O=C1NC2C(O)C(O)C(O)C(O)C2c2cc3c(c(O)c21)OCO3 (stereo not given),?,17%,1,0.52µM*,8%,14%
O=c1oc2cccnc2n1CCS(=O)(=O)c1ccc(F)cc1,i,?,-11,i,-5%,21µM*
CCOC(=O)[C@]12Cc3cc(OC)ccc3[C@H]1N(Cc1ccccc1)C(=O)c1cc(OC)ccc12,?,·,·,i,·,·
O=[N+]([O-])c1cccc(CN2CCN(Cc3ccc(Br)cc3)CC2)c1,?,-15%,4,i,0%,9.2µM*
CCCCCC(=O)N[C@@H](c1ccccc1)[C@@H](O)C(=O)O[C@H]1C[C@@]2(O)[C@@H](OC(=O)c3ccccc3)C3[C@](C)(C(=O)[C@H](O)C(=C1C)C2(C)C)[C@@H](OC1OCC(O)C(O)C1O)C[C@H]1OC[C@@]31OC(C)=O (stereo not given in full),0.21µM*,3.7µM*,16,i,-1%,?
CC(C)C(=O)Nc1ccc([N+](=O)[O-])c(C(F)(F)F)c1,i,-84%,3,?,0%,-10%
O=C1NC(=O)N(c2ccccc2F)C(=O)/C1=C/c1cn(CC(=O)N2CCOCC2)c2ccccc12,i,6%,-9,i,15%,21µM*
COC(=O)[C@@]12CCCCN1[C@H](c1ccc(-c3ccc(Cl)c(Cl)c3)c(OC)c1)[C@H]1C(=O)N(C)C(=O)[C@H]12,i,-5%,11,i,-10%,-14%
COP(=O)(OC)c1nc(-c2cccc3ccccc23)oc1NCCc1ccccc1,i,?,-14,?,i,21µM*
COc1ccc(CNC(=O)/C=C/c2ccc3[nH]cc(CCN(C)C)c3c2)cc1,i,3.2µM*,3,i,-3%,7%
O=c1[nH]c(CN2CC=C(c3ccccc3)CC2)nc2cc(C(F)(F)F)ccc12,i,1%,12,?,11%,15µM*
CCC(=O)Nc1nc2ccccc2n1CCN(C)C,i,-9%,27,i,1%,?
CCOC(=O)c1c(C)n(Cc2ccc3c(c2)OCO3)c2ccc(O)cc12,i,-24%,17,i,?,?
CCOC(=O)[C@]12Cc3c(cc(OC)c(OC)c3OC)[C@H]1N(CCC(=O)OC)C(=O)c1ccccc12,8.2µM*,·,·,?,·,·
COc1ccc(-n2nnnc2C(c2cccs2)N2CCC(n3c(=O)[nH]c4ccccc43)CC2)cc1 (stereo not given),?,·,·,i,·,·
CCOP(=O)(OCC)/C(C#N)=C/c1ccc(-c2ccc(F)cc2F)o1,i,6%,17,i,77%,0%
CC(C)Oc1cccc(NC(=O)c2cccn(Cc3ccc4c(c3)OC(F)(F)O4)c2=O)c1,?,?,15,i,-23%,13µM*
CCC1C(c2cc(OC)c(OC)c(OC)c2)c2cc3c(cc2OC1N1CCCC1)OCO3 (stereo not given),4.1µM*,8.2µM*,11,5.2µM*,0%,4.1µM*
CC(C)c1ccc(Oc2cccc3c2S(=O)(=O)N(C2CCCC2)CC(COCc2ccccc2)O3)cc1 (stereo not given),i,-13%[9.22 µM],-5,i,-1%,-52%
SMILES,KB-3-1 tox,SW480 rerep,Giardia kill,KB-V1 MDR tox,ASM inhibitor,MCF10A rerep
CCCCn1c(=O)c(C(=O)NCCc2ccccc2)c(O)c2ccccc21,i,-39%,4,i,-3%,18µM*
CC(C)Sc1nnc([C@@H](N)Cc2c[nH]c3ccccc23)o1,i,-4%,5,18µM*,3%,14%
N/C(=N\N=C/c1ccc(-c2ccc(O)c(C(=O)O)c2)o1)N[N+](=O)[O-],i,-3%,-2,?,0%,-22%
O=[N+]([O-])c1cccc2c([As](=O)(O)O)cccc12,i,-4%,-94*,i,?,28%
CNC(=O)Oc1ccccc1C(=O)Nc1ccccc1,·,1%,·,·,·,3%
Cc1cccc(N2C(=O)NC(=O)/C(=C\c3cc(C)n(-c4sc5c(c4C#N)CCCC5)c3C)C2=O)c1C,i,-29%,5,?,-3%,21µM*
CCCCCn1c(=O)c(C(=O)NCc2ccncc2)c(O)c2ccccc21,5.8µM*,?,-2,2.6µM*,-12%,?
O=C(Nc1ccc2nc(-c3cccs3)c(-c3cccs3)nc2c1)NC1CC1,i,?,-5,?,209%,18µM*
CN1C(=S)CN=C(c2ccccc2)c2cc(Cl)ccc21,·,-4%,·,·,·,1%
O=C1CC(N2CCN(c3ccccc3)CC2)C(=O)N1CCc1ccccc1 (stereo not given),i,-3%,1,?,1%,?
Cc1ccc2c(c1Cl)NC(C(=O)O)C1CC(Sc3ccccc3[N+](=O)[O-])C(Cl)C21 (stereo not given),i,-7%,-15,i,-6%,8%
COc1ccc(/C=C2\Oc3cc(OC(=O)N4CCOCC4)ccc3C2=O)c(OC)c1,i,?,5,i,142%,-3%
CC(C)COP(=O)(OCC(C)C)C(Nc1ccccc1)c1ccccc1 (stereo not given),i,-75%,-4,?,3%,?
COC(=O)C1=C(C(=O)OC)C2OC1c1cc3ccccc3cc12,i,13µM*,-2,i,0%,?
CCN(CC)C1=NC(=[N+](CC)CC)c2ccccc21,10µM*,?,-9,i,44%,?
COC(=O)C1=C(c2ccc3ccccc3c2)C[C@@H]2CC[C@H]1N2C,i,-5%,-5,i,-3%,11%
